Assay outcomes deposited in PubChem by several laboratories.
An excerpt weighted towards active compounds, which were near 2% of everything screened.
ADAM17 inh: inhibits human ADAM17 | recombinant ADAM17, EDANS/DABCYL FRET peptide cleavage | AID 720648 | inhibition, % at 6.95 µM | hit rate 0.83% among 370,000;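 active means inhibition above the mean of compounds lying between control limits plus 3 SD, set per campaign, cut at about 8.5% in these data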
ADAM10 inh: inhibits human ADAM10 | recombinant ADAM10, EDANS/DABCYL FRET peptide cleavage, 3 h | inhibition, % at 7 µM | hit rate 0.62% among 370,000 | AID 720582;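 active means inhibition above a per-campaign cutoff equal to the mean of compounds falling between control-based bounds plus 3 SD, cut at about 20% in these data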
NPR2 activator: GC-B (human) receptor activation; P20594; HEK293-GC-B cells, CNP EC30, cGMP TR-FRET; 0% at EC30 CNP, 100% saturating CNP; activation, % at 10 µM; hit rate 0.11% among 370,000;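 active means activation at 10 µM reaching about 35% in either raw or pattern-adjusted values, limit read from the data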
Target sequence (P20594 whole entry, looked up): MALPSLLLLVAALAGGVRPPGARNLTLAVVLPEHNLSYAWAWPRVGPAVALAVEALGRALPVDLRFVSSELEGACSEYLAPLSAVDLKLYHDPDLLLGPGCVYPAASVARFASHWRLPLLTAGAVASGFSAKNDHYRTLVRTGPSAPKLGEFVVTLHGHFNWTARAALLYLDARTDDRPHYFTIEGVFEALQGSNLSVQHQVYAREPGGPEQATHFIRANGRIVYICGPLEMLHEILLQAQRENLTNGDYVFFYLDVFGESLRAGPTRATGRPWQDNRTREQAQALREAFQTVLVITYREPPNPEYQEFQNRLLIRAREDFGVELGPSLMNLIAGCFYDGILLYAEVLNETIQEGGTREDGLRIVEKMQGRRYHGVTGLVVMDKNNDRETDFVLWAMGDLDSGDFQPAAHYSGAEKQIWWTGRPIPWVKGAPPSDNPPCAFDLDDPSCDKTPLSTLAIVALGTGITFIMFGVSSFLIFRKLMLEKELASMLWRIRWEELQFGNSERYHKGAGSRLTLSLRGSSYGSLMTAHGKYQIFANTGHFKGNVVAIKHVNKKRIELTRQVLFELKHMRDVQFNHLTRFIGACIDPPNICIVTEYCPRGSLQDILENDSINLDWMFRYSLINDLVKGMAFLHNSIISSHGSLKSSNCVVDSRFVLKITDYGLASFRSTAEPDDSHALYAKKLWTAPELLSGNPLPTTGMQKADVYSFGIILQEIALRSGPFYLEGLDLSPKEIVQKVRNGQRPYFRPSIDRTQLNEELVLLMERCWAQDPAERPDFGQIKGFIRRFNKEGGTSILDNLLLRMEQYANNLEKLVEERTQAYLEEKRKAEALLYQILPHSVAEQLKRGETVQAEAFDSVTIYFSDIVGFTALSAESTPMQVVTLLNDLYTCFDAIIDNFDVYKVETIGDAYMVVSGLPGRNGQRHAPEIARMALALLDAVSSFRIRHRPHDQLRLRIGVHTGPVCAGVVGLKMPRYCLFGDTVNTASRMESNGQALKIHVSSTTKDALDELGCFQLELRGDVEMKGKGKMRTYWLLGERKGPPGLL
FAS TE block: FAS thioesterase (human) inhibition; P49327; recombinant FAS-TE, OMFH fluorogenic substrate, fluorescence endpoint; inhibition, % at 15 µM; hit rate 0.67% among 360,000; AID 602261;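 active means compounds whose normalised, plate-corrected inhibition of enzyme fluorescence in the single-dose primary screen is 50% or more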
NPR1 activator: GC-A (human) enzyme activation; P16066; HEK293 GC-A cells, cGMP TR-FRET, EC30 ANP; 0% at EC30 ANP, 100% saturating ANP; activation, % at 10 µM; hit rate 0.14% among 370,000; AID 1671463; in the data active means activation above about 40%
Of the large screens only hits and unclear results are named; the others gave an inactive call.

CCOC(=O)C1CCN(C(=O)c2ccc3c(=O)n4nc(Nc5ccccc5)sc4nc3c2)CC1	NPR2 activator 40
Cc1ccc(OC(=O)c2sc(Cl)nc2C)cc1C	NPR1 activator 71
COc1ccc(C(=O)c2ccc3oc(-c4ccc(OC)cc4)c(-c4ccc(O)cc4)c3c2)cc1	ADAM17 inh 8.6
CCCCC[C@@H](C)N1C[C@H](COCc2ccccc2)Oc2cc(N3CCC[C@H]3COC)ccc2S1(=O)=O	none
CCCCNc1c(-c2ccc(SC(C)CC)cc2)nc2cnccn12 (centres undefined)	FAS TE block 55 (no result: ADAM17 inh, ADAM10 inh, NPR2 activator, NPR1 activator)
CCOC(=O)c1ccc(NC(=O)c2ccccc2)cc1	none
O=[N+]([O-])c1nn(-c2ccc(Cl)cc2)n(O)c1=NCc1ccccc1Cl	NPR1 activator 43
c1csc(-c2nc3nc4ccccc4nc3n2Cc2ccc3c(c2)OCO3)c1	NPR2 activator 38
CN(C)S(=O)(=O)c1cc(NC(=O)COC(=O)Cc2ccc(Cl)cc2Cl)ccc1Cl	none
CCOC(=O)c1[nH]cnc1N=Nc1c(O)ccc2ccccc12	NPR2 activator 38
COc1ccc2cc1Oc1ccc(cc1)C[C@H]1c3c(cc(OC)c4c3Oc3c(ccc5c3[C@H](C2)N(C)CC5)O4)CCN1C	FAS TE block 66 (no result: ADAM17 inh, ADAM10 inh, NPR2 activator, NPR1 activator)
NC(=NC(=O)/C=C/c1ccccc1Br)N(CC#Cc1ccccc1)CC#Cc1ccccc1	none (no result: FAS TE block)
O=C(NCCc1c[nH]c2ccccc12)OCc1cn(-c2ccccc2Cl)nn1	none (no result: FAS TE block)
O=C(OC1CCOC1=O)c1cc(-c2cccs2)nc2ccccc12 (centres undefined)	NPR1 activator 51
COc1ccccc1Cc1c(-c2ccc(C)cc2)nc2ccc(C)cn12	none (no result: FAS TE block)
COc1cc2c(NCCCCCCO[N+](=O)[O-])ncnc2c(OC)c1OC	none (no result: FAS TE block)
CC1(C)CC(=O)C=C(c2ccc(COC(=O)/C=C/c3ccccc3)cc2)C1=O	none
O=C(Nc1nc2ccccc2s1)c1cccc(N2C(=O)CCC2=O)c1	NPR1 activator 44
O=[N+]([O-])c1nn(-c2ccc(Cl)cc2)n(O)c1=NCc1cccnc1	NPR1 activator 41
Cc1c(/C=N/NC(=O)c2cccnc2)c2ccccc2n1Cc1ccccc1	NPR1 activator 58
CC1(NC(=O)c2ccc(C#Cc3cccc(F)c3)cn2)COC1	none (no result: FAS TE block)
COc1ccc(/C=C2\CCCC3C2=NN(C(=O)COC(=O)CNC(=O)c2ccccc2)C3c2ccc(OC)cc2)cc1 (centres undefined)	ADAM10 inh 21
Cc1ccc(NC(=O)/C(=C\c2ccc([N+](=O)[O-])cc2)NC(=O)c2ccccc2)cc1	none
Cc1[nH]nc(-c2ccc(O)c(C)c2O)c1Oc1ccccc1	NPR1 activator 79
C=CCn1cc(C(=O)NCCOC)c(=O)c2cc(S(=O)(=O)N3CCCCCC3)ccc21	none
COC(=O)c1cc(/C=C/c2ccccc2)on1	NPR1 activator 59
Cc1cccc(Cn2cc(CN3CC(N4CCN(CCOC(=O)c5cc6ccccc6o5)CC4)CS3(=O)=O)nn2)c1 (centres undefined)	none (no result: FAS TE block)
CCCCNc1c(-c2ccc(SC(C)CC)c(OC)c2)nc2ccc(Cl)cn12 (centres undefined)	NPR1 activator 40
CCCC[C@H](C(=O)N(C)c1ccccc1)[C@@H](O)c1ccc2ccccc2c1	none (no result: FAS TE block)
CCCOc1ccc(/C=c2\sc3ncnn3c2=O)cc1	NPR1 activator 69
Cc1cc(N2CCN(CC(C)(C)O)C[C@H]2C)ccc1N1CCN(CC(C)(C)O)[C@@H](C)C1	none (no result: FAS TE block)
Cc1ccc(C)c(N2CCN(C(=O)c3ccc(CS(=O)Cc4ccc(Cl)cc4)o3)CC2)c1 (centres undefined)	none
Cc1sc(NC(=O)c2cccc(N3C(=O)CCC3=O)c2)nc1-c1ccccc1	NPR1 activator 77
O=S(=O)(c1ccccc1)N1CCN=C1SCc1ccc(Cl)c(Cl)c1	none
O=C(CSc1cc(Cl)ccc1Cl)N/N=C/c1ccc[nH]1	none (no result: FAS TE block)
CC1CN(c2ccc([N+](=O)[O-])c(NCCOc3ccccc3)c2)CCN1 (centres undefined)	NPR1 activator 44
O=C(Nc1ncnc2c1C(c1ccccc1)c1c(ccc3ccccc13)O2)c1ccccc1 (centres undefined)	FAS TE block 96
O=C(CSc1nnc(-c2ccco2)n1-c1ccc(Cl)cc1)Nc1ccccc1-c1ccccc1	none (no result: FAS TE block)
COc1ccc(CN2C3=N[C@H](c4ccccc4)CC(=O)N3/C(=C\c3ccccc3)C2c2ccco2)c(OC)c1 (some centres undefined)	none (no result: FAS TE block)
COc1ccc(-n2c(Cc3cccn3C)nnc2SCC(=O)Nc2ccccc2)cc1	none
CCCCc1nc2ccccc2c(=O)n1NC(=O)c1c(O)c2c(n(CC(C)C)c1=O)CCCC2	none
Cc1ccc(/C=c2\s/c(=C(/C#N)C(=O)N3CCCC3)n(Cc3ccco3)c2=O)s1	ADAM10 inh 20
COc1ccc(OCCNc2cc(N3CCCCC3)ccc2[N+](=O)[O-])cc1	none
Cc1ccc(S(=O)(=O)N2CCC(C(=O)Nc3ccc(C(C)C)cc3)CC2)cc1	none
CCn1cnc2c1c(=O)n(Cc1cccc([N+](=O)[O-])c1)c(=O)n2Cc1ccccc1	NPR2 activator 41
O=C(CSc1nnc(-c2ccncc2)n1Cc1ccco1)Nc1nccs1	none
CSc1c(N(C)C)c(=O)c1=S	none (no result: FAS TE block)
COc1ccc(O)c(/C=N/Nc2nc(Nc3ccccc3)nc(-n3nc(C)cc3C)n2)c1	ADAM17 inh 11
CN(c1ccc(O)cc1)c1nc(O)c(C2=c3ccccc3=NC2=O)s1	NPR1 activator 41
COCCCNC(=O)C[C@H]1C[C@@]2(C(=O)OC)C(=C[C@H](COCc3ccccc3)O[C@@H]2C)N(Cc2ccco2)C1=O	none (no result: FAS TE block)
Nn1c(SCC(=O)Nc2ccccc2-c2ccccc2)nnc1-c1cc(-c2ccc(F)cc2)n[nH]1	none (no result: FAS TE block)
C=CC[C@H](CC(=O)NCCO)C(=O)NC[C@@H](OC(=O)[C@@H](CC=C)CC(=O)OC(C)(C)C)c1ccccc1	NPR2 activator 69
C=CCNC(=S)N/N=C/c1cn(-c2ccccc2)nc1-c1ccc(OC)cc1	NPR2 activator 42
O=C(COc1ccc(Cl)cc1)Nc1nc(-c2ccc(S(=O)(=O)N3CCOCC3)cc2)cs1	FAS TE block 63
O=C1ON=C(c2ccccc2)/C1=C/c1ccco1	NPR2 activator 35
N/C(=N\OC(=O)c1ccc(Cl)c([N+](=O)[O-])c1)c1ccccc1	NPR1 activator 46
Nc1ncnc2c1ncn2[C@@H]1O[C@H](C(=O)N[C@@H](CCc2ccccc2)C(=O)N2CCN(C(=O)C(F)(F)F)CC2)[C@@H](O)[C@H]1O	none (no result: FAS TE block)
CCn1cnc2c1c(=O)n(Cc1csc(-c3ccccc3)n1)c(=O)n2Cc1ccccc1	NPR2 activator 51
Cc1nnc(SCc2cc([N+](=O)[O-])cc3c2OCOC3)n(N)c1=O	none
